Laboratory results taken from PubChem BioAssay.
Active and inactive are the calls of the source.

Target: Dihydroorotate dehydrogenase (quinone), mitochondrial (Plasmodium falciparum (isolate 3D7)) (UniProt Q08210)
Assay: inhibition of P. falciparum DHODH – biochemical, C-terminal His tag, absorbance 600 nm, primary screen (AID 1175);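 also: recombinant parasite enzyme with a five histidine tag at its C terminus; test concentration not given here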
Conditions: PfDHODH enzyme, DCIP absorbance 600 nm; higher = more signal, called active from +8 up or from −8 down

Chain of Dihydroorotate dehydrogenase (quinone), mitochondrial (Plasmodium falciparum (isolate 3D7)) (Q08210 whole entry, looked up): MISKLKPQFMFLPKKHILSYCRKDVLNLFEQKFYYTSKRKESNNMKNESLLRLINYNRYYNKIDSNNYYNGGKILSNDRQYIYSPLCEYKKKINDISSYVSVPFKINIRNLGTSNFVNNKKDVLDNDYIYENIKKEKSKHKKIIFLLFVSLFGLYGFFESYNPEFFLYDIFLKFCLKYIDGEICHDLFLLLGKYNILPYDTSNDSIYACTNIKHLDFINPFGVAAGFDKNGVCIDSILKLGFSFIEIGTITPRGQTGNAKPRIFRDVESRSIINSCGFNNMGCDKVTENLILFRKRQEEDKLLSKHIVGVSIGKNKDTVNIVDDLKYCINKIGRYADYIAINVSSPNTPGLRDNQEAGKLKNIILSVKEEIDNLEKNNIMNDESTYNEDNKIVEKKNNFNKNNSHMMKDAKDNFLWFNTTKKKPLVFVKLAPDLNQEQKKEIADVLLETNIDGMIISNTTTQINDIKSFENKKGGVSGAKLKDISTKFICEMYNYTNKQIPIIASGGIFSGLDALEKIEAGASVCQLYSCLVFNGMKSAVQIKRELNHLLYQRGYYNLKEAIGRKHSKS

Composite z-score, inactive:
COC(=O)[C@@]1(Cc2ccc(F)cc2)[C@H]2c3cc(C(=O)N4CCCC4)n(Cc4ccc(S(C)(=O)=O)cc4)c3C[C@H]2CN1C(=O)c1ccccc1 -0.159
CO[C@H]1O[C@H](CO)[C@@H](OC(=O)Nc2ccc(C(F)(F)F)cc2)[C@H](OC(=O)Nc2ccc3c(c2)OCO3)[C@@H]1OC(=O)Nc1ccc2c(c1)OCO2 0.524
O=C1O[C@@H](c2ccccc2)[C@@H](c2ccccc2)N2[C@@H](c3ccccc3OCCO)[C@]3(C(=O)Nc4ccccc43)[C@@H](C(=O)Nc3nc4ccccc4s3)[C@H]12 0.905
Cc1ccc(S[C@]2(C(=O)NCCCN(C)C)CC(=O)N(Cc3cc(C(F)(F)F)cc(C(F)(F)F)c3)[C@@H]2c2ccc(CO)cc2I)cc1 -0.0868
O=C1c2ccccc2[C@](Cc2ccccc2I)(C(=O)NCC(F)(F)F)[C@H](c2ccc(CO)cc2)N1Cc1ccccc1Cl -0.246
O=C(NCCN1CCOCC1)[C@@H]1c2ccccc2C(=O)N(C2CCCCC2)[C@H]1c1ccc(CO)cc1 -0.146
CC#CC(=O)Oc1ccccc1C=CC(=O)OCC -0.155
COC(=O)[C@@]1(CCS(=O)(=O)c2ccccc2)N=C(c2ccc(OCCCO)cc2)O[C@H]1c1ccccc1CN=[N+]=[N-] 0.484
C=CC1(C(=O)OC)CC=C(C(=O)OC)CC1 (stereo not given) -2.11
CC(C)C(CO)N1C(=O)[C@@H]2C3C(=O)OCCC/C=C\[C@H]3OC23C=CCN(CCN2CCOCC2)C(=O)[C@@H]13 (stereo not given in full) -3.09
COc1cc(C(O)C2C=CC3C(=O)NC(=O)C3N2Nc2ccccn2)cc(OC)c1OC (stereo not given) 1.14
COC(=O)[C@@]1(Cc2ccccc2)[C@H]2c3cc(C(=O)N4CCCC4)n(Cc4ccc(S(C)(=O)=O)cc4)c3C[C@H]2CN1C(=O)c1ccccc1 -0.467
C=C[C@@H](COC(=O)OC(C)(C)C)N(Cc1ccc(OC)cc1)S(=O)(=O)c1ccc(Br)cc1 -0.316
COC(=O)[C@H](Cc1ccccc1)N[C@@H](/C=C/C1CC1)[C@H](O)Cc1ccccc1 0.342
O=C1c2ccccc2[C@](Cc2ccccc2I)(C(=O)NCCN2CCOCC2)[C@H](c2ccc(CO)cc2)N1C1CCCCC1 -0.119
CCOC(=O)[C@H]1C/C=C/C[C@H](C(=O)OCC)C(=O)O[C@H]2[C@@H](OC)O[C@H](CO)[C@@H](OC(=O)c3c(OC)cccc3OC)[C@@H]2OC1=O -0.232
CCOC(=O)C[C@H]1[C@H](OC(=O)c2ccc(C(=O)c3ccccc3)cc2)[C@@H](NC(=O)c2ccc3ccccc3c2)c2cc(OCCCO)ccc2N1C(=O)Cc1ccc(OC)cc1 -0.148
CCC(CC)C(O)C1C=CC2C(=O)NC(=O)C2N1Nc1ccccn1 (stereo not given) -0.629
COc1ccc([Si](C)(C)[C@H]2[C@H](CC(=O)N3Cc4ccccc4C[C@H]3CO)O[C@@]3(C(=O)N(Cc4cccc(N5CCC5=O)c4)c4ccccc43)[C@@H]2C)cc1 -2.72
OCCCC1=CC(c2cccs2)N(Cc2cc3c(cc2Br)OCO3)CC1 (stereo not given) -0.966
CCCCCCc1nc(-c2ccc(OC)nc2)cc2c1[Si](C(C)C)(C(C)C)O[C@H]2c1ccccc1 -0.0348
COc1ccc([Si](C)(C)[C@H]2[C@H](CCO)O[C@@]3(C(=O)N(Cc4ccc(N(C=O)c5ccccc5)cc4)c4ccccc43)[C@@H]2C)cc1 0.041
O=C(NCCO)C1=C[C@H](Oc2ccccc2I)[C@@H](O)[C@H](N(Cc2ccco2)C(=O)Cc2ccccc2)C1 1.06
C=C[C@H](C)[C@@H](OC(=O)Nc1ccc(OC)cc1)c1ccc(O)c2ccccc12 -2.51
C=C(COC)/C(=C/C[C@H](OC(C)=O)c1ccc(CO)o1)c1cc(C(=O)OC)ccc1OC -6.52
COC(=O)[C@@]1(Cc2ccccc2)[C@H]2c3cc(C(=O)N(C)C)n(Cc4ccsc4Br)c3C[C@H]2CN1C(=O)c1ccccc1 0.486
COc1ccc([Si](C)(C)[C@@H]2[C@@H](CCO)O[C@]3(C(=O)N(Cc4ccc(N(C=O)c5ccccc5)cc4)c4ccccc43)[C@H]2C)cc1 -0.493
CN(C)CCCCCCNC(=O)[C@H]1C[C@H]2C(=O)N3CCC[C@H]3C(=O)N2[C@H]1c1ccc(O)cc1 -1.76
O=C(CS)NCCCCCCNC(=O)[C@@H]1C[C@@H]2C(=O)NCC(=O)N2[C@@H]1c1cccc(OCCO)c1 -0.216
COC(=O)[C@@]1(Cc2ccc(F)cc2)[C@H]2c3cc(C(=O)N(C)C)n(Cc4ccccc4)c3C[C@H]2CN1C(=O)c1ccccc1 0.151
C=CCNC(=O)[C@H]1[C@@H]2C(=O)O[C@@H](c3ccccc3)[C@@H](c3ccccc3)N2[C@@H](c2ccccc2OCCO)[C@]12C(=O)Nc1ccc(C#CCC(C(=O)OC)C(=O)OC)cc12 -0.95
COCCOC(=O)N1C(=O)[C@@]2(c3cc(C#CCNC(N)=O)ccc31)[C@H](C(=O)Nc1nc3ccccc3s1)[C@H]1C(=O)O[C@H](c3ccccc3)[C@H](c3ccccc3)N1[C@@H]2c1ccc(OCCO)cc1 -0.716
C=CCOC(=O)[C@H]1[C@@H]2C(=O)O[C@@H](c3ccccc3)[C@@H](c3ccccc3)N2[C@@H](c2ccc(OCCOC(=O)[C@H]3C[C@H]4C(=O)N[C@@H](CCCC[N+](C)(C)C)C(=O)N4[C@H]3c3ccc(O)cc3)cc2)[C@]12C(=O)Nc1ccc(I)cc12 -0.24
C=CCOC(=O)[C@H]1[C@@H]2C(=O)O[C@@H](c3ccccc3)[C@@H](c3ccccc3)N2[C@@H](c2ccc(OCCOC(=O)[C@H]3C[C@H]4C(=O)N[C@@H](CCCCN(C)C)C(=O)N4[C@H]3c3ccc(O)cc3)cc2)[C@]12C(=O)Nc1ccc(I)cc12 0.341
C=CCN1C(=O)[C@@]2(CC=C)N=C(c3ccc(OCCCO)cc3)O[C@H]2c2ccccc21 -1.17
